From PubChem BioAssay AID588689 (Southern Research Specialized Biocontainment Screening …, 2011) come the findings set out here.

Broadly, the inhibition is the change of the read-out against control, counted positive when it falls.

Among all 340,000 compounds or so, about 1,000 (0.29%) were called active. Rule as the data show it: inconclusive = inhibition above about 29% without an active follow-up result; inactive = below that. The list is a sample of the results. Results with a measured potency or affinity are listed apart.

This experiment concerns the target Genome polyprotein (Dengue virus type 2 (strain 16681-PDK53)) (UniProt P29991). The experiment can be described thus: Dengue-2 NS5 methyltransferase inhibitors, primary screen, biochemical, confirmation dose response (AID 588689). Conditions: Dengue-2 NS5 methyltransferase capping enzyme assay, at 25 µM, stronger effect = higher value.

As for `CNC(=O)NC(=O)CSc1nc2cc(C(=O)OC)ccc2c(=O)n1-c1ccccc1`, the inhibition was -2.77% (inactive).
The same measure, in the same setting: the same measure for `COc1ccc2nc(C)cc(SCC(NC(C)=O)C(=O)OC(C)C)c2c1` (configuration not stated): 0.78% (inactive); for `COc1ccccc1C(=O)Nc1ncc2c(n1)CC(c1ccco1)CC2=O` (configuration not stated): -1.36% (inactive).
The same measure, in the same setting: as for `O=C(NCc1ccccn1)c1cc(S(=O)(=O)N2CCCCCC2)ccc1Cl`, the figure is 1.3% (inactive).
For the compound `COc1cc(C(=O)O/N=C2\C=CC(=O)C(C)=C2)cc(OC)c1OC`, the inhibition is -39% (inactive).
The same measure, in the same setting: as for `Oc1ccc(/C=N/N2CCN(C3c4ccccc4-c4ccccc43)CC2)cc1`, the figure is -2.06% (inactive).
In the case of `COc1ccc(OC)c2c1CCC2=O`, the inhibition is 0% (inactive).
The same measure, in the same setting: the same measure for `COc1ccc(N)c2c1C(=O)c1ccccc1C2=O`: -1.95% (inactive); for `CCOc1ccc(S(=O)(=O)N2CCCCC2)cc1NC(=O)C1COc2ccccc2O1` (configuration not stated): 1.45% (inactive).
Same read-out and setting: as for `O=C(NCc1ccccc1)c1cnc(Cl)c(Cl)c1`, the figure is -7.44% (inactive); as for `COC(=O)c1ccc(COc2cccnc2[N+](=O)[O-])cc1`, 0% (inactive); as for `O=C(N/N=C/c1cccc(Cl)c1)C1CCCC1`, 0% (inactive).
Regarding `O=C(Nc1ccccc1C(=O)Nc1ccccc1C(=O)O)c1ccccc1`, the inhibition is 2.59% (inactive).
`O=C(Nc1ccccc1C(=O)O)c1ccccc1`: the inhibition is -0.69% (inactive).
As for `Cc1cccc(C(=O)Nc2ccc(O)cc2C(=O)O)c1`, the inhibition is 14.3% (inactive).
The same measure, in the same setting: the same measure for `Cc1ccc(C(=O)Nc2ccc(O)cc2C(=O)O)cc1`: -8.03% (inactive).
On the same count and under the same terms, the same measure for `CC(=O)Nc1cccc(C(=O)Nc2ccccc2C(=O)O)c1`: 3.9% (inactive); for `Cc1ccc(C(=O)Nc2ccccc2C(=O)O)cc1S(=O)(=O)Nc1ccccc1`: 3.97% (inactive).
Still for that read-out and setting: the same measure for `O=C(Nc1ccccc1C(=O)O)c1cccc(S(=O)(=O)Nc2ccc(Br)cc2)c1`: 22.4% (inactive).
Take `O=C(Nc1ccccc1C(=O)O)c1cccc(F)c1`: the inhibition was 3.35% (inactive).
For `Cc1cccc(N(CC(O)CN2CCOCC2)S(=O)(=O)c2ccccc2)c1` (configuration not stated), the inhibition is 0% (inactive).
Same read-out and setting: the same measure for `Cc1cc(-c2ccccc2N)n[nH]1`: -5.29% (inactive); for `CCN(C(=O)COC(=O)c1ccccc1NCCO)c1cccc2ccccc12`: 6.52% (inactive); for `COc1ccc(NC(=O)c2ccc(-c3ccccc3C(F)(F)F)o2)cc1`: -7.03% (inactive).
Still for that read-out and setting: as for `COc1cc(C2c3cc4c(cc3OC(NCCc3ccccc3)C2C)OCO4)cc(OC)c1OC` (configuration not stated), the figure is -4.03% (inactive); as for `COc1ccc(S(N)(=O)=O)cc1C(=O)OCC(=O)Nc1sccc1C#N`, -21% (inactive); as for `COc1ccccc1N(CC(=O)NCCSc1ccccc1)S(=O)(=O)c1ccccc1`, -5.79% (inactive).
As for `O=C(CSc1ncn[nH]1)N1N=C2/C(=C/c3ccco3)CCCC2C1c1ccco1` (configuration not stated), the inhibition was -4.57% (inactive).
Still for that read-out and setting: the same measure for `Cc1ccccc1C(=O)Nc1nnc(SC(C)C)s1`: -3.88% (inactive); for `Cc1ccc(-n2nc3c(=O)n(CC(=O)NCCCc4ccccc4)nc(C)c3c2C)cc1`: -3.57% (inactive); for `CC(C)(C)OC(=O)N1CCCC(C(=O)CC#N)C1` (configuration not stated): -13.4% (inactive).
Still for that read-out and setting: as for `CC1/C(=N/O)CC(c2ccccc2)NC1c1ccccc1` (configuration not stated), the figure is 3.42% (inactive); as for `COCCNc1nc(NCc2ccccc2)c2cnn(C)c2n1`, -7.24% (inactive).
Still for that read-out and setting: as for `CN(C)CCCN1CC(=O)N2[C@@H](Cc3c([nH]c4ccccc34)C2(C)C)C1=O`, the figure is 5.89% (inactive); as for `COc1ccc(CCC(=O)Nc2sc(C(=O)N(C)C)c(C)c2C#N)cc1`, 2.58% (inactive); as for `COc1ccc(Nc2ccc(C(=O)O)cc2[N+](=O)[O-])cc1`, 3.64% (inactive).
`Cc1ccc(Nc2ccc(C(=O)O)cc2[N+](=O)[O-])cc1`: the inhibition was 17% (inactive).
On the same count and under the same terms, the same measure for `COc1ccc(C(C)=O)cc1COC(=O)CNC(=O)C1CCCCC1`: 10.9% (inactive); for `Cc1cccc(-c2nnc(SCC3CNC(=O)O3)n2-c2ccc(Cl)cc2)c1` (configuration not stated): -12.5% (inactive); for `Cc1sc(NC(=O)C2C3C=CC(C3)C2C(=O)O)c(C(N)=O)c1-c1ccc(C(C)C)cc1` (configuration not stated): -5.14% (inactive).
With `Cc1sc(NC(=O)C2CCCCC2C(=O)O)c(C(N)=O)c1-c1ccccc1` (configuration not stated), the inhibition was -2.08% (inactive).
Regarding `CC(C)=C1C2CCC1C(C(=O)Nc1sc(C)c(-c3ccc(C(C)C)cc3)c1C(N)=O)C2C(=O)O` (configuration not stated), the inhibition was 2.89% (inactive).
Still for that read-out and setting: the same measure for `Cc1sc(NC(=O)C2C3CCC(C3)C2C(=O)O)c(C(N)=O)c1-c1ccc(C(C)(C)C)cc1` (configuration not stated): 7.13% (inactive).
On to `COc1ccc(NC(=O)CN2CCN(S(=O)(=O)N(C)C)CC2)cc1`, for which the inhibition was 2.61% (inactive). For the setting “measured here: pilot screen replicate inhibition”, the inhibition worked out at 3.63%.
As for `Cc1c(C(=O)c2ccc(Cl)c(Cl)c2)cnc2cc3c(cc12)OCO3`, the inhibition is 0.78% (inactive).
The same measure, in the same setting: as for `Nc1c(C(=O)O)sc2nc(-c3ccccc3)cc(-c3ccccc3)c12`, the figure is -27% (inactive); as for `Nc1c(C(=O)O)sc2nc(-c3ccccc3)cc(-c3ccc(F)cc3)c12`, -4.6% (inactive); as for `CCOC(=O)CC1COc2ccccc2N1C(=O)c1cccc([N+](=O)[O-])c1` (configuration not stated), -0.68% (inactive).
The same measure, in the same setting: the same measure for `CCOc1ccc(N2C(=O)CC(N(Cc3ccco3)C(=O)CCC(=O)O)C2=O)cc1` (configuration not stated): -7.79% (inactive).
Still for that read-out and setting: as for `Cc1c(C(=O)OCC(=O)NC2CC2)oc2ccc(Br)cc12`, the figure is 4.33% (inactive); as for `CNCc1ccccc1Sc1cccc(O)c1`, -3.83% (inactive).
On to `CNCc1ccccc1Sc1cc(O)ccc1O`, for which the inhibition is -2.55% (inactive).
Same read-out and setting: as for `Cc1cc(NC(=O)CSc2ccccn2)cc(NC(=O)CSc2ccccn2)c1`, the figure is -6.51% (inactive); as for `O=C(O)c1cccc(NS(=O)(=O)c2ccc3c(c2)C(=O)c2ccccc2C3=O)c1`, 16.2% (inactive); as for `O=C(O)c1ccc(NS(=O)(=O)c2cc(Cl)ccc2Cl)cc1`, -2.78% (inactive).
For the compound `O=C1c2ccccc2C(=O)c2cc(S(=O)(=O)Nc3ccccc3)ccc21`, the inhibition was -0.73% (inactive).
Same read-out and setting: the same measure for `O=C(O)c1ccc(Cl)c(S(=O)(=O)Nc2ccccc2Cc2ccccc2)c1`: -0.83% (inactive).
Still for that read-out and setting: as for `O=C(O)c1ccc(F)c(S(=O)(=O)Nc2ccccc2Cl)c1`, the figure is 4.09% (inactive); as for `O=C(O)c1ccc(Cl)c(S(=O)(=O)Nc2ccc(S(=O)(=O)N3CCCC3)cc2)c1`, -5.16% (inactive).
Same read-out and setting: the same measure for `O=C(O)c1cccc(S(=O)(=O)Nc2ccc(-c3ccccc3)cc2)c1`: -3.98% (inactive); for `O=C(O)c1cccc(NS(=O)(=O)c2ccc(Oc3ccc(S(=O)(=O)Nc4cccc(C(=O)O)c4)cc3)cc2)c1`: 13.8% (inactive).
